About 85 (7%) of roughly 1,200 compounds were called active. The call rests on the fitted dose curve. This excerpt belongs to a sample that is enriched for actives.
target: Beta-2 adrenergic receptor (Homo sapiens) (UniProt P07550); experiment: qHTS assay of beta-arrestin-biased ligands of beta2-adrenergic receptor: Hit Validation with GloSensor; details: W9-Glo22F cells, GloSensor cAMP luminescence, beta2AR agonism; activation: at 46.1 µM (top of the series)
Summary of the method: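 W9-Glo22F cells plated and incubated overnight at 37 deg C, 5% CO2, then compounds pinned in. GloSensor reagent added, 10 min at room temperature, luminescence read.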
Potency means the concentration at half of the fitted maximal effect.

Beta-2 adrenergic receptor (Homo sapiens), sequence (P07550 whole entry, looked up): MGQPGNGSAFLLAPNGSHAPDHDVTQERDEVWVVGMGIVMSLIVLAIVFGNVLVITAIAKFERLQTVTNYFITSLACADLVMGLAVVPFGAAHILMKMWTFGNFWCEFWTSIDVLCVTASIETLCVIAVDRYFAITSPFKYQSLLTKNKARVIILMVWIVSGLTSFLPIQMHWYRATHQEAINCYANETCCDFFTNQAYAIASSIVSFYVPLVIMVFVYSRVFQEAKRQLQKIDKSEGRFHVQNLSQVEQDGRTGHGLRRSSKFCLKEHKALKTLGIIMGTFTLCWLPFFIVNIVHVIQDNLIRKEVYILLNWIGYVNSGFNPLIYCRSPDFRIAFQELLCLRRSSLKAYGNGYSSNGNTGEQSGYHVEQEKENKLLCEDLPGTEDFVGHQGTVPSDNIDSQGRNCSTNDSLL

Potency, active:
COc1cc(CNc2ccc(O)cc2)cc(Br)c1OCc1ccccc1 14.6 µM
COc1cccc(NC(=S)N/N=C2\CC(C)(C)Oc3ccc(O)cc32)c1 25.9 µM
O=[N+]([O-])c1ccc(Cl)c(C2Nc3cccc4cccc(c34)N2)c1 0.0046 µM
COc1cccc(Oc2cnc(N)nc2-c2ccc(OC)cc2O)c1 23.1 µM
COc1ccc(C(=O)C2CCCN(C/C=C/c3ccccc3OC)C2)c(OC)c1 (centres undefined) 18.4 µM
C=CCOc1ccc2ccccc2c1CNn1c(C)n[nH]c1=S 8.2 µM
CCC1CCCCN1CC(=O)Nc1cc(C)nn1-c1nc(C)cc(C)n1 (centres undefined) 7.31 µM
CCNc1nc(NC(C)CC)nc(ON=C(C)C)n1 (centres undefined) 32.6 µM
COc1ccc(CCNc2nc(-c3ccccn3)cs2)cc1OC 20.6 µM
Cc1ccc(C)c(-n2c(SCC(=O)O)nc3sc4c(c3c2=O)CCCC4)c1 23.1 µM
Cc1cc(C)nc(-n2nc(C)cc2NC(=O)CN2CCCC2)n1 20.6 µM
NC(=S)N/N=C1\CC(c2ccc3c(c2)OCCCO3)Oc2ccc(F)cc21 (centres undefined) 11.6 µM
CN1CCN(C(=S)NC(=O)c2ccc(Br)cc2)CC1 10.3 µM
COc1cc(/C=C2\SC(=N)N(c3ccc4c(c3)OCO4)C2=O)cc(OC)c1O 20.6 µM
NC(=S)N=Nc1c(O)n(CCCl)c2ccc(Cl)cc12 32.6 µM

Potency, inactive:
C=C(C)C(=O)OC1(C(F)(F)F)Oc2cc(C)ccc2NC1=O (centres undefined)
Cc1cccnc1NCc1ccc(O)c2ncccc12
CCOC(=O)c1c(NC(=O)CSc2cccc[n+]2[O-])sc(C(=O)Nc2ccccc2)c1C
CCCNC(=O)Cn1cnc2sc(C(=O)Nc3ccc4c(c3)OCO4)c(C)c2c1=O
COc1cc2c(cc1OC)C(C)N(C(=O)Cn1ncc3c1-c1cc(C)ccc1OC3)CC2 (centres undefined)
COc1ccc(CN=C2NN=C(c3ccccc3)CS2)cc1
CCc1n[nH]c(=S)n1/N=C/c1ccc(N(CC)CC)cc1
CCOC(=O)c1cnc(-n2nc(C)cc2C)nc1N(C)C
CCOC(=O)C1=C(C)N(c2ccc(OC)cc2)C(=O)/C1=C\c1ccc(O)c(OCC)c1
COc1ccc(Nc2cc(Nc3cccc(OC)c3)ncn2)cc1
CCNC(=S)N/N=C(\C)c1cccc(C(F)(F)F)c1
NC(=S)N/N=C/c1ccccc1OC(=O)c1cc2ccccc2oc1=O
O=C(O)/C(=C\c1ccco1)NC(=O)c1ccccc1
COc1ccc2cc1Oc1ccc(cc1)C[C@H]1c3cc(c(OC)cc3CCN1C)Oc1c(O)c(OC)cc3c1[C@H](C2)N(C)CC3
O=C(Nc1ccc(Nc2ccccc2)cc1)c1cc([N+](=O)[O-])ccc1Cl
C#CCn1c(=NC(=O)CSC(C)=O)sc2cc(F)ccc21
CCCCC(=O)N1CCCC(c2nc(-c3cccc(OC)c3)no2)C1 (centres undefined)
C/C(Cl)=C\Cn1c(O)c(N=NC(N)=S)c2ccccc21
CC1=NN(C(N)=S)C(=O)C1N=Nc1cccc(C)c1 (centres undefined)
Cc1ccc(N=C2NC(=O)/C(=C/C=C/c3ccco3)S2)cc1
COc1ccccc1NC(=S)N/N=C1\CC(C)(C)Oc2ccc(O)cc21
COc1ccccc1N1CCN(C(=O)c2cc3ccccc3[nH]2)CC1
Cc1nc2ccc(NC(=O)CS(=O)(=O)c3ccc(F)cc3)cc2s1
Cc1cc(-c2n[nH]c(=S)n2/N=C/C(Br)=C/c2ccccc2)n[nH]1
Cc1nn2c(nc1=O)NNC2(C)C(C)(C)C (centres undefined)
O=[N+]([O-])c1cc(Cl)c(O)c2ncccc12
Cc1cccc(NC(=S)NCc2ccco2)n1
COc1cccc(C(=O)C2CCCN(Cc3cccc(-n4nc(C)cc4C)c3)C2)c1 (centres undefined)
CC1CCCC/C1=N\NC(=S)NCCc1ccccc1 (centres undefined)
CC1=NN(C(N)=S)C(=O)C1N=Nc1ccc(F)cc1 (centres undefined)
NC(=S)NN=C(c1ccccc1)c1ccccc1
CCN(CC)c1cc(C(F)(F)F)nc(-c2ccccn2)n1
C=CCn1c(-c2ccccc2)c[nH]c1=S
O=C(/C=C/c1ccccc1)Oc1cccc2cccnc12
NC(=S)Nc1nc2ccccc2s1
CC(C)NC(=S)N/N=C/c1cccs1
CC(=O)Nc1ccc(S(=O)(=O)N2CCC(c3nnc(-c4ccc(C)cc4)o3)CC2)cc1
NC(=S)N/N=C1\CCOc2ccc(F)cc21
CNC(=S)N/N=C1\CC(c2ccccc2)Oc2ccccc21 (centres undefined)
Oc1ccc(NCc2cccc(OCc3ccccc3)c2)cc1
CC1CCN(c2c(NCc3ccc(C(=O)NCCc4ccc(Cl)cc4)cc3)c(=O)c2=O)CC1
Oc1ccccc1/C=N/Nc1nc2ccccc2o1
C/C(=N\NC(=S)NCc1ccccc1)c1ccccc1F
Cc1cc(N)n(Cc2cccs2)n1
NC(=S)N/N=C/c1ccc(-c2ccccc2)o1
CCC1(C)Nc2ccccc2C(=O)N1O (centres undefined)
CCOC(=O)c1ccccc1NC1c2ccccc2C(=O)N1C1CCN(C(=O)OCC)CC1 (centres undefined)
O=[N+]([O-])c1ccc(O)c2ncccc12
Cc1ccc(NC(=S)N2CCn3cccc3C2c2cccnc2)cc1 (centres undefined)
S=c1[nH]c2cc(-c3ccccc3)ccc2o1
Cc1ccc(/C=C2/C(=O)N(c3ccccc3)C(=S)N2C)o1
COc1cccc(OCC(=O)Nc2c3c(nn2-c2ccc(F)cc2)CS(=O)(=O)C3)c1
COCCNC(=S)N/N=C(\C)c1ccc(Cl)c(Cl)c1Cl
COc1cc(CN(C2CCCCC2)S(=O)(=O)c2ccc(S(=O)(=O)N(C)C3CCCCC3)cc2)cc(OC)c1OC
COc1ccc(NC(=S)N2CCc3ccccc3C2)cc1
COC(=O)C1=C(C)N(Cc2ccc(C)cc2)C(=O)/C1=C\c1ccc(O)c(OC)c1
COc1ccc(NS(=O)(=O)c2ccc3oc(SC4CCOC4=O)nc3c2)cc1 (centres undefined)
Cn1c(SCC(=O)N/N=C/C=C/c2ccco2)nc2ccccc21
Cc1cc(/C=N/NC(N)=S)c(C)n1-c1ccc(Cl)cc1
